# Experimental data reported in ChEMBL document CHEMBL3988442, “University of Dundee, Small-Polar-MMV Screening Library” (2021).
# Molecular target: AMP-activated protein kinase, AMPK (Homo sapiens) (UniProt P54646+O43741+P54619+Q9UGJ0+Q9Y478+Q13131+Q9UGI9)
# Experiment: AMP-dependent Kinase enzyme assay. An in vitro enzyme assay that detects ADP turnover that is directly proportional to AMPK activity. This uses naive AMPK that is activated during the assay with MK-8722
# Format: functional
# Design: scale not given: direction of the effect not stated beside the values
# Conditions: 30 µM
row,SMILES,Percent Effect [%]
1,CN1CCC(NC(=O)c2cc(Br)cc(Cl)c2O)C1=O (stereo not given),11.8
2,CS(=O)(=O)CCCNc1cccc(COC2CCCCC2)c1,-2.55
3,CC(C)c1nc(C2CCCN2CCNS(C)(=O)=O)no1 (stereo not given),9.75
4,COCCN1CCCC(c2nccnc2-c2cccc(Cl)c2)C1 (stereo not given),-11.9
5,O=C(C1CCCO1)N1CCC(n2cc(-c3ccsc3)nn2)CC1 (stereo not given),4.03
6,O=C(CCc1nnc(-c2ccsc2)o1)NCC1CCN(C2CC2)C1 (stereo not given),4.06
7,O=S(=O)(NCCCn1cncn1)c1ccc2c(c1)CCCC2,6.33
8,CCCN(CCC)C(=O)CN1CCCC1C(=O)N(C)C (stereo not given),-3.78
9,COc1ncccc1C(=O)NCCn1nc(C)ccc1=O,-4.66
10,Cc1cc(CNC2(CO)CCOCC2)ccc1Br,5.13
11,CC(C)(C)c1n[nH]cc1CNC1CCC(O)CC1 (stereo not given),-0.675
12,CN(C)c1ncccc1N(C)C(=O)Cn1cc(-c2ccccc2)nn1,-17.2
13,CC(C)c1nnc(NC(=O)Cc2csc(-c3nnc[nH]3)n2)s1,6.49
14,CN(C(=O)c1ccccn1)c1nnc(C2CCOC2)s1 (stereo not given),9.22
15,CN(Cc1ccccc1)S(=O)(=O)N1C[C@H](C2CC2)[C@@H](N)C1,-0.41
16,CO[C@@H]1c2ccccc2C2(CCN(C(=O)CNC(=O)C(C)C)CC2)[C@H]1O,13.3
17,N#Cc1cccc(N2CCCC(CO)(CCOc3ccccc3)C2)n1 (stereo not given),3.31
18,CN(CCc1ccccc1)c1cnn(C)c(=O)c1Br,7.95
19,COc1ccc2c(c1)CCCC2CC(=O)O (stereo not given),-8.39
20,CNC(=O)C(C)NC(=O)c1cc(COc2ccc(OC)cc2Cl)[nH]n1 (stereo not given),-1.41

row,SMILES,Percent Effect [%]
1,Cc1ncsc1CCC(=O)N(C)Cc1nc2ccccc2n1C,0.381
2,CC(=O)N1CCN(C(=O)NC(C)Cn2ccnc2)CC1 (stereo not given),-4.12
3,Cc1nn2cccnc2c1C(=O)NCc1ccccc1OC1CCC1,6.53
4,CCCn1nnnc1CN(CC)CC1COc2ccccc2O1 (stereo not given),1.1
5,Cc1ccc(OCCN(C)C2CCOC2=O)cc1 (stereo not given),0.0432
6,CNC(=O)[C@@H](C)NC(=O)c1cc(-c2ccc(F)cc2)c(C)s1,2.33
7,Cn1c(CO)nnc1SCc1c(F)cccc1Br,2.62
8,Cn1ccnc1-c1cn(CCCc2csc(N)n2)nn1,-21
9,CCSCC(C)NCc1ccccc1-n1ccnc1 (stereo not given),7.25
10,c1nn(C2CCCCC2)cc1-c1cncn1CCCN1CCCCC1,1.56
11,Cc1nc(CN2CCc3ccc(S(N)(=O)=O)cc32)oc1C,-7.39
12,CCc1nnc(CN2CC(n3cccn3)C2)o1,-3.56
13,CC(Oc1ccc2c(c1)OCO2)C(=O)N1CCC(N2CCCC2)CC1 (stereo not given),6.31
14,Cc1cc(C)c(C#N)c(NCCSc2nncn2C)n1,-0.426
15,Cc1nnc(SCCNc2cc(C3CC3)ncn2)s1,14.2
16,CCN1CC(COC(=O)c2cc(C)nn2CC)CC1=O (stereo not given),5.06
17,CCCN1CCC(CC(=O)NCCc2nc(C)cc(C)n2)CC1,6.07
18,CC(C)(C)c1nc(CNc2cc3c(cc2Cl)NC(=O)CO3)no1,2.92
19,COc1cccc(OCC2CCCN(c3cc(C(N)=O)ccn3)C2)c1 (stereo not given),4.97
20,CC(C)(C)NC(=O)C1CCCCN1Cc1nccn1CC(F)(F)F (stereo not given),-2.34
